# Data published in PMC8384837, “Expanding the binding specificity for RNA recognition by a PUF domain”.
# What was measured:
# Test in all cases: yeast three-hybrid, YBZ-1, SC-Leu-His + 0.5 mM 3-AT, 4 days
# Conditions in all cases: tags: N-Gal4 AD-HA kept; label: inside an RPR1-promoter hybrid RNA with tandem MS2 sites; ssRNA
# [1] = target: PUM1 PUF domain R4-LHQ (Homo sapiens, UniProt Q14671 828-1176, N971L)
# Procedure, shortened: (§1)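 Pumilio-1 PUF domain libraries, randomized (NNK) at the three base-contacting residues of each repeat, were co-expressed with matching RNA elements from a centromeric plasmid in strain YBZ-1 (LexA–MS2 coat fusion, HIS3 reporter). Transformants were plated on SC-Leu (input) and SC-Leu-His + 0.5 mM 3-AT (selection) for four days, and repeat regions were PCR-amplified and Illumina-sequenced. The interaction score is the log2 change in variant frequency from input to selection, with pseudocount 1 where absent.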
# [2] = target: PUM1 PUF domain R4-HNS (Homo sapiens, UniProt Q14671 828-1176, N971H;H972N;Q975S)
# Procedure, shortened: as §1
# [3] = target: PUM1 PUF domain R4-GFW (Homo sapiens, UniProt Q14671 828-1176, N971G;H972F;Q975W)
# Procedure, shortened: as §1
# [4] = target: PUM1 PUF domain R4-FGR (Homo sapiens, UniProt Q14671 828-1176, N971F;H972G;Q975R)
# Procedure, shortened: as §1
# [5] = target: PUM1 PUF domain R3-VRI (Homo sapiens, UniProt Q14671 828-1176, C935V;Q939I)
# Procedure, shortened: as §1
# [6] = target: PUM1 PUF domain R4-RLF (Homo sapiens, UniProt Q14671 828-1176, N971R;H972L;Q975F)
# Procedure, shortened: as §1
# [7] = target: PUM1 PUF domain R5-QLS (Homo sapiens, UniProt Q14671 828-1176, C1007Q;R1008L;Q1011S)
# Procedure, shortened: as §1
# [8] = target: PUM1 PUF domain R4-RMT (Homo sapiens, UniProt Q14671 828-1176, N971R;H972M;Q975T)
# Procedure, shortened: as §1
# [9] = target: T1, PUM1 PUF domain R6-RWC (Homo sapiens, UniProt Q14671 828-1176, N1043R;Y1044W;Q1047C)
# T1 sequence: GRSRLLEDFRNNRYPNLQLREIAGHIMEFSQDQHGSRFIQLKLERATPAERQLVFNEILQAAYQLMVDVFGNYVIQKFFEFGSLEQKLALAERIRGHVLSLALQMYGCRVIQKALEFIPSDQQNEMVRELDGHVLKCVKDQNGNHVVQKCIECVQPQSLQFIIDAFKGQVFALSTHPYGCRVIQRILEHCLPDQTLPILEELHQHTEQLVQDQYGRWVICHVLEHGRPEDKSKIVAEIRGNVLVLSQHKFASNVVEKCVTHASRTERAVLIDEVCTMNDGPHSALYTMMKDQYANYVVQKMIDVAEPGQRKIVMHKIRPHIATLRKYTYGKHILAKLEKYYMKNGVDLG
# Procedure, shortened: as §1
# [10] = target: PUM1 PUF domain R5-NLL (Homo sapiens, UniProt Q14671 828-1176, C1007N;R1008L;Q1011L)
# Procedure, shortened: as §1
# [11] = target: PUM1 PUF domain R5-NKR (Homo sapiens, UniProt Q14671 828-1176, C1007N;R1008K;Q1011R)
# Procedure, shortened: as §1
# [12] = target: PUM1 PUF domain R5-KTN (Homo sapiens, UniProt Q14671 828-1176, C1007K;R1008T;Q1011N)
# Procedure, shortened: as §1
# [13] = target: PUM1 PUF domain R2-LWF (Homo sapiens, UniProt Q14671 828-1176, N899L;Y900W;Q903F)
# Procedure, shortened: as §1
# [14] = target: PUM1 PUF domain R7-IMG (Homo sapiens, UniProt Q14671 828-1176, S1079I;N1080M;E1083G)
# Procedure, shortened: as §1
# Chain of PUM1 PUF domain R5-KTN (Q14671 828-1176 C1007K/R1008T/Q1011N): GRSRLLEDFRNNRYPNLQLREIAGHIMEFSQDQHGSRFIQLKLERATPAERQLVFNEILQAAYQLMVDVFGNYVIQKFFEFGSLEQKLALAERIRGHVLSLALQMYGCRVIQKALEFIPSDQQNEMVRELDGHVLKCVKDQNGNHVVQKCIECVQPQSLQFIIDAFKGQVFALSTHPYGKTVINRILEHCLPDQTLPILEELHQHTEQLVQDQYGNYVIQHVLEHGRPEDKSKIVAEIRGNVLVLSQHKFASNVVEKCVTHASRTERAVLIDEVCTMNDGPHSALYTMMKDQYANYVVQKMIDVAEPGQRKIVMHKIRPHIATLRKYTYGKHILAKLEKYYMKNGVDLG
# Chain of PUM1 PUF domain R5-NLL (Q14671 828-1176 C1007N/R1008L/Q1011L): as the sequence (Q14671 828-1176 C1007K/R1008T/Q1011N) above, with K180N, T181L, N184L counted along it
# Chain of PUM1 PUF domain R7-IMG (Q14671 828-1176 S1079I/N1080M/E1083G): as the sequence (Q14671 828-1176 C1007K/R1008T/Q1011N) above, with K180C, T181R, N184Q, S252I, N253M, E256G counted along it
# Chain of PUM1 PUF domain R5-NKR (Q14671 828-1176 C1007N/R1008K/Q1011R): as the sequence (Q14671 828-1176 C1007K/R1008T/Q1011N) above, with K180N, T181K, N184R counted along it
sequence,measurement,setting,value
GGCUAGAACUAGUGGAUCCCCCGGCGCCCGGCGGCUCGAGCCCGGGUAAGUGUAUAUAGUCUGCAUGCCGCCGGGCGCCAUGCCUGCAGGUCGACUCUAGAAAACAUG,binding signal,[1],6.92 log2 enrichment (interaction score)
same,binding signal,[2],4.08 log2 enrichment (interaction score)
same,binding signal,[3],4.86 log2 enrichment (interaction score)
same,binding signal,[4],2.32 log2 enrichment (interaction score)
GGCUAGAACUAGUGGAUCCCCCGGCGCCCGGCGGCUCGAGCCCGGGUAAGUGUAAAUAGUCUGCAUGCCGCCGGGCGCCAUGCCUGCAGGUCGACUCUAGAAAACAUG,binding signal,[2],1.42 log2 enrichment (interaction score)
same,binding signal,[5],4.31 log2 enrichment (interaction score)
same,binding signal,[6],4.74 log2 enrichment (interaction score)
same,binding signal,[3],4.78 log2 enrichment (interaction score)
same,binding signal,[7],0.83 log2 enrichment (interaction score)
same,binding signal,[8],3.47 log2 enrichment (interaction score)
same,binding signal,[9],4.89 log2 enrichment (interaction score)
GGCUAGAACUAGUGGAUCCCCCGGCGCCCGGCGGCUCGAGCCCGGGUAAGUGUUAAUAGUCUGCAUGCCGCCGGGCGCCAUGCCUGCAGGUCGACUCUAGAAAACAUG,binding signal,[10],2.94 log2 enrichment (interaction score)
same,binding signal,[11],5.24 log2 enrichment (interaction score)
GGCUAGAACUAGUGGAUCCCCCGGCGCCCGGCGGCUCGAGCCCGGGUAAGUGUCAAUAGUCUGCAUGCCGCCGGGCGCCAUGCCUGCAGGUCGACUCUAGAAAACAUG,binding signal,[12],3.79 log2 enrichment (interaction score)
GGCUAGAACUAGUGGAUCCCCCGGCGCCCGGCGGCUCGAGCCCGGGUAAGUGUAAAAAGUCUGCAUGCCGCCGGGCGCCAUGCCUGCAGGUCGACUCUAGAAAACAUG,binding signal,[13],6.96 log2 enrichment (interaction score)
GGCUAGAACUAGUGGAUCCCCCGGCGCCCGGCGGCUCGAGCCCGGGUAAGUGUAAACAGUCUGCAUGCCGCCGGGCGCCAUGCCUGCAGGUCGACUCUAGAAAACAUG,binding signal,[13],1.17 log2 enrichment (interaction score)
GGCUAGAACUAGUGGAUCCCCCGGCGCCCGGCGGCUCGAGCCCGGGUAAGUUUAAAUAGUCUGCAUGCCGCCGGGCGCCAUGCCUGCAGGUCGACUCUAGAAAACAUG,binding signal,[14],3.68 log2 enrichment (interaction score)
GGCUAGAACUAGUGGAUCCCCCGGCGCCCGGCGGCUCGAGCCCGGGUAAGUGUAAUUAGUCUGCAUGCCGCCGGGCGCCAUGCCUGCAGGUCGACUCUAGAAAACAUG,binding signal,[5],0.57 log2 enrichment (interaction score)
